Screening data: PubChem, National Center for Advancing Translational Sciences (NCATS)
Hits are enriched below; roughly 3.4% of the tested compounds scored in any of these assays.
KAT2A inh – blocks human GCN5L2 histone acetyltransferase. Q92830. GCN5L2 HAT assay, ThioGlo1 CoA-SH fluorescence. Potency, µM (series often up to 58.9 µM), for the others: at the highest dose activity change, negative = inhibition, most hits filed as inhibitors. 0.21% of 390,000 active; note: % is set by controls: 0 for no effect and ±100 for the full control effect
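Enzyme at 20nM final was mixed with library compounds for 15 min at room temperature. Peptide H3(1-25) at 75uM, acetyl-CoA at 70uM and ThioGlo1 at 50uM were then added. Plates were read immediately and after 20 min (Ex340nm/Em540nm).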
PKM2 act – PKM2 (human) enzyme activation; purified PKM2, Kinase-Glo ATP luminescence, activation; response scale: 0% is enzyme alone, no compound; Potency, µM (top dose mostly 57.5 µM), for the others: at the top dose activation, most hits filed as activators; 0.34% of 260,000 active; AID 1631; note: % is set by controls: 0 for no effect and ±100 for the full control effect; nearly all actives have a fitted effect of over 55% in size
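ATP formation by purified human PK-M2, quantified via coupled luciferase luminescence after 1 h at room temperature with 0.1 mM ADP and 0.5 mM PEP final.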
GLS inhibitor – inhibitors of human glutaminase (GLS). O94925. GLS enzymatic activity, qHTS titration. Potency, µM (doses to about 45.5 µM), without a hit: at the highest dose activity change, negative = inhibition, usual class: inhibitors. 0.21% of 410,000 active. AID 624170; note: % is set by controls: 0 for no effect and ±100 for the full control effect
Target sequence (O94925 whole entry, looked up): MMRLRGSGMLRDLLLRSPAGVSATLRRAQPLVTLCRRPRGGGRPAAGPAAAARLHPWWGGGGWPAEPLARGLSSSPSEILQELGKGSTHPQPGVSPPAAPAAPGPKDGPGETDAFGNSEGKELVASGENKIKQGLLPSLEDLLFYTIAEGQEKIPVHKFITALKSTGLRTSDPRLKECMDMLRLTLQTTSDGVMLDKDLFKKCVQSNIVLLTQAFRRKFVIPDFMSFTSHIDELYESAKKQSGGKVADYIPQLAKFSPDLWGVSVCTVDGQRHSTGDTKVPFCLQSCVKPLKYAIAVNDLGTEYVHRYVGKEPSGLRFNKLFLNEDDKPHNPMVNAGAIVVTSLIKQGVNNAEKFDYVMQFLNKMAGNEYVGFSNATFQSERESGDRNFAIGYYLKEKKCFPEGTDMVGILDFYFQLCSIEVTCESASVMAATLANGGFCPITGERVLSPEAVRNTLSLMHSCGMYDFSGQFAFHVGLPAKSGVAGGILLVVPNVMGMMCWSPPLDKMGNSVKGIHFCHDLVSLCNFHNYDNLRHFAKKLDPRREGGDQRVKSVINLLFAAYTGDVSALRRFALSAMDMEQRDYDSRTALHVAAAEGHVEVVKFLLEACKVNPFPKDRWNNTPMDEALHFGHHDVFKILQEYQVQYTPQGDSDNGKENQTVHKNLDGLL
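hKGA; 45 mM KH2PO4 pH 8.2 + 0.02% Tween-20; cpd via pin tool; 1 mM Gln soln; GluOx/HRP/Amplex Red; RT 30 min; fluor. t0 & final.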
Mito fusion act – mitochondrial division inhibition or fusion activation. Potency, µM (highest dose often 46.1 µM), for inactives: at the highest dose growth rescue (activation), hits mostly activators. S. cerevisiae fusion-defective mutant growth rescue, CellTiterGlo 48 h. 0.23% of 320,000 active. AID 485298; note: % of control where 0% means no effect; nearly all actives have a fitted effect of over 45% in size
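Read-out: ATP-based luminescence (CellTiterGlo, 10 min ambient) reporting growth of fusion-defective ts yeast after 48 hours at 37C on glycerol/ethanol YPEG medium in the presence of compound.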
VDR inhibitor – vitamin D3 receptor (human) inhibition. 0.93% of 400,000 active. Potency, µM, without a hit: max response, negative = inhibition, actives largely listed as inhibitors. AID 504847. P11473. VDR-SRC2-3 peptide fluorescence polarization, 2 h; note: % is set by controls: 0 for no effect and ±100 for the full control effect
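Two reagent solutions held at 4 deg C in the dark were dispensed, compounds pinned at 23 nl, and the mixture incubated 2 h at room temperature. Read-out: fluorescence polarization of VDR–SRC2-3 peptide binding.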
PLK1 PBD block – inhibitors of human PLK1 polo-box domain binding. P53350. Plk1 PBD binding of FITC phosphopeptide, fluorescence polarization. Potency, µM, for the others: max response, negative = inhibition, most hits filed as inhibitors. 2.8% of 360,000 active. AID 720504; note: series mostly up to about 57 µM; % is set by controls: 0 for no effect and ±100 for the full control effect; nearly all actives have a fitted effect of over 65% in size
* = called active by the depositor; ? = inconclusive; / = no result given; [ ] = dose if it differs, or a comment. Calls come from the whole dose curve; as a rule, active = well fitted curve in the direction sought with a large enough effect; inconclusive = small, poorly fitted or top-dose-only effect, or another doubt; inactive = no such curve, though single readings can be large; an effect the other way counts as inactive or inconclusive. Potency is the fitted concentration of half-maximal effect.

SMILES	KAT2A inh	PKM2 act	GLS inhibitor	Mito fusion act	VDR inhibitor	PLK1 PBD block
COc1ccc(-c2nc3c(c(SC)n2)Cc2c(CO)cnc(C)c2O3)cc1	-0.4%	/	-4.9%	/	-0.9%	/
O=C(O)CCCN1C(=O)/C(=C\C(Cl)=C\c2ccccc2)SC1=S	0.4%	/	-2.5%	-30.7%	135.2%	10.6µM*
O=C(NNc1c(Cl)cccc1Cl)c1sccc1Cl	?	15.8µM*	-19.3%	4.0%	-11.2%	-3.5%
CN(C)C(=O)c1sccc1Oc1ccc(F)cc1[N+](=O)[O-]	-4.0%	1.7%	18.5%	-2.0%	-11.3%	23.8µM*
O=C(O)/C=C(/CC(=O)O)C(=O)O	/	/	9.1%	/	/	/
Fc1cnc(Cl)nc1NC1CCCCC1	-0.6%	/	11.7%	-14.6%	?	21.2µM*
CCOc1cc(CNc2ccc(O)cc2)cc(Br)c1OCc1ccccc1	-11.4%	/	37.5%	/	-16.6%	/
COC(=O)N/N=C/c1c(C)nn(-c2cccc(Cl)c2)c1Cl	23.9%	-2.3%	-3.3%	16.2%	22.1%	2.6%
COC(=O)c1ccc(NC(=O)c2c(Br)cnn2C)cc1	-5.1%	/	-12.5%	3.3%	?	23.8µM*
CCOc1ccc(CNC(=O)c2ccccc2NC(=O)C2=CSCCO2)cc1	?	/	8.2%	-1.9%	?	23.8µM*
COc1ccc(CCNC(=O)c2cc(S(=O)(=O)N(C)c3ccccc3)ccc2Cl)cc1	-0.5%	-4.5%	1.9%	3.0%	?	15µM*
O=C(O)C1CN(c2ncccc2[N+](=O)[O-])C1	-6.3%	-0.6%	?	5.2%	?	13.4µM*
CC(C)(C)CC(=O)OCC(=O)Nc1cc(C(C)(C)C)nn1-c1ccccc1	0.0%	-2.8%	-13.6%	4.8%	-24.3%	23.8µM*
O=C(Nc1nc(COc2ccccc2)cs1)c1ccccc1F	-4.9%	2.2%	0.3%	15.8µM*	-3.6%	-7.2%
O=C(CSc1nc2c(cnn2-c2ccccc2)c(=O)[nH]1)N1CCOCC1	-1.7%	-13.2%	?	2.8%	-2.5%	13.4µM*
Cc1ccc(-c2csc(NS(=O)(=O)c3cccc(F)c3)n2)o1	?	/	?	/	?	23.8µM*
CCC1CN2CCC1CC2[C@@H](NC(=S)Nc1cc(C(F)(F)F)cc(C(F)(F)F)c1)c1cccc2ccc(OC)cc12 (stereo partly drawn)	/	/	/	/	-12.2%	/
COc1ccc(NN=Nc2nc3c([nH]2)c(=O)n(C)c(=O)n3C)cc1	-16.6%	?	33.9%	8.1%	?	4.74µM*
COc1cc2c(c(OC)c1OC)-c1c(cc3c(c1OC)OCO3)CC(C)C(C)C2 (stereo not drawn)	-11.4%	/	/	/	2.4%	/
O=C(COC(=O)COc1ccccc1)Nc1ncc([N+](=O)[O-])s1	-8.6%	/	3.6%	0.8%	?	16.8µM*
COc1ccc(/C=C2\SC(N3CCCCC3)=NC2=O)cc1	-23.7%	/	-7.1%	23.9%	-4.3%	-0.6%
CCOC(=O)c1[nH]c(=O)[nH]c1CN(Cc1ccco1)Cc1[nH]c(=O)[nH]c1C(=O)OCC	-15.2%	7.8%	17.0%	0.9%	2.0%	-0.5%
COc1ccc(N2C(=O)C(Cl)=C(N3CCOCC3)C2=O)cc1	1.0%	23.3%	8.2%	0.9%	28.2µM*	0.0%
O=C(Oc1nsnc1N1CCOCC1)N(c1ccccc1)c1ccccc1	-5.5%	3.5%	-0.4%	2.2%	7.7%	0.1%
COc1cccc(-c2coc3cc4oc(=O)c(CCC(=O)O)c(C)c4cc23)c1	3.5%	/	12.6µM*	22.4µM*	-21.2%	-7.3%
O=C(CNS(=O)(=O)c1ccc([N+](=O)[O-])cc1)N/N=C\c1ccc(O)cc1	0.5%	/	19.0%	15.9%	5.3%	-0.9%
